In PubChem BioAssay (EPA / NIEHS):
Results filed as inconclusive are left out. The source made the active and inactive calls. How the source made its calls, unless noted: active means hit-call score of the fitted dose curve at least 0.9, where 1 is the maximum; inconclusive means response in the unintended direction; inactive means score below 0.9.

Read-out: solute carrier (SLC22A6), SLC22A6 (gene 9356)
Experiment: LTEA_HepaRG_SLC22A6: Life Technologies and Expression Analysis (LTEA) Assay for solute carrier (SLC22A6) using HepaRG (AID 2283653; active means hit-call score of the fitted dose curve at least 0.9, where 1 is the maximum; inactive means score below 0.9)
Details: mRNA level, 48 h; actives raise or lower the signal
Summary of the method: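 This endpoint tracks SLC22A6 mRNA induction or suppression in human HepaRG cultures after 48 h dosing, concentrations reaching 100 uM. Values derive from bidirectional fitting against DMSO controls.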

Row | Structure (SMILES) | outcome
1 | CCCCC(CC)CO (stereo not given) | inactive
2 | CCCCCCC(CCCCCCCCCCC(=O)OCC(COC(C)=O)OC(C)=O)OC(C)=O (stereo not given) | inactive
3 | CCCCCCCCCC[N+](C)(C)[O-] | inactive
4 | Cc1occc(=O)c1O | inactive
5 | CCC(C)N(C)C(=O)c1cc2ccccc2c(-c2ccccc2Cl)n1 (stereo not given) | inactive
6 | CN(C)CCCN1c2ccccc2Sc2ccc(Cl)cc21 | inactive

Tested on: not listed separately
Experiment: Tanguay_ZF_120hpf_SWIM_legacy: (Legacy) Oregon State University Tanguay Lab 120 Hour Post-fertilization zebrafish Assay for Swim Bladder Malformation (AID 2283654);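 further: swim bladder malformation in each larva scored yes or no under brightfield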
Details: not given
Summary of the method: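 Dechorionated Tropical 5D wild-type embryos, placed singly from 6 hpf, were statically exposed at 28C to 120 hpf with 0.64% DMSO final; swim bladder malformation was scored present/absent by brightfield microscopy, gain of signal relative to DMSO controls.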

Row | Structure (SMILES) | outcome
7 | CC(=O)OC1CC(C)OC(C)O1 (stereo not given) | inactive
8 | CCCCC(CC)CO (stereo not given) | inactive
9 | C#CC(O)C(CC)CCCC (stereo not given) | inactive
10 | O=C1c2c(O)cccc2Cc2cccc(O)c21 | inactive
11 | Nc1nc(Cl)nc2c1ncn2[C@H]1C[C@H](O)[C@@H](CO)O1 | inactive
12 | OCC(CO)n1cnc(-c2ccc(F)cc2)c1-c1ccnc(Oc2ccccc2)n1 | inactive
13 | CCCCCCCCCCCCCCOS(=O)(=O)O | inactive
14 | CC(C)COC(=O)CCCCC(=O)OCC(C)C | inactive
15 | O=C(O)c1cccnc1 | inactive
16 | Cc1cc(Cc2ccc(N)c(C)c2)ccc1N | inactive
17 | OCC(O)CO | inactive
18 | S=c1[nH]c2ccccc2s1 | inactive
19 | CC(=O)[C@@]1(O)CC[C@H]2[C@@H]3CCC4=CC(=O)CC[C@]4(C)[C@H]3CC[C@@]21C | inactive
20 | c1ccc2occc2c1 | inactive
21 | Nc1nc(=S)c2[nH]cnc2[nH]1 | inactive
22 | O=C1NC(=O)C(c2ccccc2)(c2ccccc2)N1 | inactive
23 | O=C(O)CN(CC(=O)O)CC(=O)O | inactive
24 | CCCCCCC(CCCCCCCCCCC(=O)OCC(COC(C)=O)OC(C)=O)OC(C)=O (stereo not given) | inactive
25 | CCN(CC)CCOc1ccc(C(=C(Cl)c2ccccc2)c2ccccc2)cc1 | inactive
